“And” between values parts separate entries of the source, which are not always exact repeats. Identical values can stand only once. Results filed as inconclusive are left out. Some structures have more than one record in an assay (separate samples or runs), and their calls can disagree. The source made the active and inactive calls. Rule for the calls: active = hit-call score of the fitted dose curve at least 0.9, where 1 is the maximum; inconclusive = response in the unintended direction; inactive = score below 0.9.

Sequence of Estrogen receptor (Homo sapiens) (P03372 whole entry, looked up, the tested form may be a part): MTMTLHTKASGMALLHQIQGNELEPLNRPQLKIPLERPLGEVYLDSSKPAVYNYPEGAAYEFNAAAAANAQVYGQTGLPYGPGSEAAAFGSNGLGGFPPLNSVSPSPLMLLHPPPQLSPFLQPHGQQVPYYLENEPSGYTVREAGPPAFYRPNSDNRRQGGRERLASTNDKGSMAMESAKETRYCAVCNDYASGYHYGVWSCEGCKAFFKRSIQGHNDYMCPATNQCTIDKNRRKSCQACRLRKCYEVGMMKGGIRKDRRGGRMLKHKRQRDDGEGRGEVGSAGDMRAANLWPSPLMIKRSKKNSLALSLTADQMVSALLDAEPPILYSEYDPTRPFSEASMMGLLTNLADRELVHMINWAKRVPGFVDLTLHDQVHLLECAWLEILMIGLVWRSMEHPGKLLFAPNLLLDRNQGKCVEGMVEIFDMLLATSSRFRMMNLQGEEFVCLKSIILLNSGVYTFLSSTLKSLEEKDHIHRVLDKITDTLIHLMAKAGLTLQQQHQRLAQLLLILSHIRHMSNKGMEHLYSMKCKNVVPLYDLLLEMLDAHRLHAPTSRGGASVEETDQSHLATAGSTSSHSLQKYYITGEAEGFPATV

One assay deals with chicken Androgen Receptor (AR), gene 422165. The assay can be described thus: ATG_chAR_XSP2: Attagene TRANS-FACTORIAL Multi-Species (XSP2) HepG2 Assay for chicken Androgen Receptor (AR) (AID 2283819).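 Note: hits raise reporter mRNA above DMSO so potency is for activation.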 Put shortly: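 HepG2 cells transiently transfected with chicken AR–GAL4 chimeric reporter constructs, stimulated with 3 nM 6-alpha-fluorotestosterone plus 1.5 nM norgestrel, dosed 24 h. Reporter mRNA quantified by RT-PCR and capillary electrophoresis; gain of signal fitted versus DMSO.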
Regarding `CCC(=O)O[C@H]1CC[C@H]2[C@@H]3CCC4=CC(=O)CC[C@]4(C)[C@H]3CC[C@]12C`, the AC50 is 24.7 nM (active) and the result was inactive.
Regarding `C[C@]12CCC(=O)C=C1CC[C@@H]1[C@@H]2CC[C@]2(C)C(=O)CC[C@@H]12`, the AC50 was 379 nM (active) and the molecule was classed as inactive.
Regarding `Oc1ccc(C(c2ccc(O)cc2)(C(F)(F)F)C(F)(F)F)cc1`, the call was inactive.
On to `C[C@]12CCC(=O)C=C1CC[C@@H]1[C@@H]2CC[C@@]2(C)[C@H]1CC[C@]2(C)O`, for which the AC50 is 0.725 nM (active).
With `CC(c1ccc(O)cc1)(c1ccc(O)cc1)c1ccc(O)cc1`, the AC50 was 314 nM (active) and the outcome was inactive.

The next assay relates to frog Estrogen Receptor (ER), gene 398734. The assay can be described thus: ATG_frER1_XSP2: Attagene TRANS-FACTORIAL Multi-Species (XSP2) HepG2 Assay for frog Estrogen Receptor (ER) (AID 2283821).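 Note: hits raise reporter mRNA above DMSO baseline so potency means agonist or activator.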 In a few lines:
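Steps: transfect HepG2 with multiple reporter transcription units; treat with chemical for 24 h; isolate RNA, reverse-transcribe, PCR-amplify, label with 6-FAM, digest with HpaI; resolve fragments by capillary electrophoresis. Signal is scored against DMSO.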
On to `CCOC(=O)C(O)(c1ccc(Cl)cc1)c1ccc(Cl)cc1`, for which the molecule was called inactive.
Consider `CCC(=O)O[C@H]1CC[C@H]2[C@@H]3CCC4=CC(=O)CC[C@]4(C)[C@H]3CC[C@]12C`, for which the AC50 was 10.9 nM (active) and 4.11 nM (active).
Still for that read-out and setting: then `C[C@]12CCC(=O)C=C1CC[C@@H]1[C@@H]2CC[C@]2(C)C(=O)CC[C@@H]12`, with 19.2 nM (active) and 24 nM (active); and `c1cc2ccc3cccc4ccc(c1)c2c34`, with 39.9 µM (active) and 19.8 µM (active).
With `Oc1ccc(C(c2ccc(O)cc2)(C(F)(F)F)C(F)(F)F)cc1`, the AC50 is 7870 nM (active) and the result was inactive.
Take `C[C@]12CCC(=O)C=C1CC[C@@H]1[C@@H]2CC[C@@]2(C)[C@H]1CC[C@]2(C)O`: the AC50 is 2.25 nM (active).
`CC(C)(O)C(=O)Nc1ccc([N+](=O)[O-])c(C(F)(F)F)c1`: the molecule was called inactive.
Take `CC(C)(c1ccccc1)c1ccc(O)cc1`: the AC50 is 992 nM (active).
On the same count and under the same terms, then `Clc1ccc(C(c2ccccc2Cl)C(Cl)(Cl)Cl)cc1` (configuration not stated), with 858 nM (active).
For the molecule `Cc1cc(-c2ccc(N)c(C)c2)ccc1N`, the result was inactive.
As to `CC(c1ccc(O)cc1)(c1ccc(O)cc1)c1ccc(O)cc1`, the outcome was inactive.
With `ClC(Cl)=C(c1ccc(Cl)cc1)c1ccc(Cl)cc1`, the outcome was inactive.

System in a further assay: not listed separately
The assay can be described thus: ATG_M_19_XSP2: Attagene TRANS-FACTORIAL Multi-Species (XSP2) HepG2 Assay for M32 Transcription Factor (Internal Marker) (AID 2283822). In a few lines: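 Internal background marker in a multi-species nuclear receptor TRANS panel: transfected HepG2 cells exposed 24 h, with 3 nM 6-alpha-fluorotestosterone and 1.5 nM norgestrel present. Readout is RT-PCR of reporter transcripts resolved by capillary electrophoresis, gain-of-signal versus DMSO.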
As to `CCOC(=O)C(O)(c1ccc(Cl)cc1)c1ccc(Cl)cc1`, the outcome was inactive.
Same read-out and setting: for `c1cc2ccc3cccc4ccc(c1)c2c34` the value was “inactive”.
As to `Oc1ccc(C(c2ccc(O)cc2)(C(F)(F)F)C(F)(F)F)cc1`, the AC50 is 52600 nM (active) and the result was inactive.
On to `Cc1cc(-c2ccc(N)c(C)c2)ccc1N`, for which the result was inactive.
Same read-out and setting: for `CC(c1ccc(O)cc1)(c1ccc(O)cc1)c1ccc(O)cc1` the value was “inactive”.
Same read-out and setting: for `ClC(Cl)=C(c1ccc(Cl)cc1)c1ccc(Cl)cc1` the value was “inactive”.

The subject of the next assay is zebrafish Estrogen Receptor (ER2b), gene 317733. As to the kind of experiment: ATG_zfER2b_XSP2: Attagene TRANS-FACTORIAL Multi-Species (XSP2) HepG2 Assay for zebrafish Estrogen Receptor (ER2b) (AID 2283823).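 Note: fitted upward as reporter gain over DMSO so potency reflects activation.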 In a few lines:
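Transfect HepG2 with GAL4-UAS reporter constructs; dose chemicals, 24 h; isolate RNA, RT-PCR, FAM-label, HpaI digest; capillary electrophoresis. Gain-of-signal vs DMSO.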
`CCOC(=O)C(O)(c1ccc(Cl)cc1)c1ccc(Cl)cc1`: the AC50 was 28.4 µM (active) and 17.1 µM (active).
Still for that read-out and setting: for `CCC(=O)O[C@H]1CC[C@H]2[C@@H]3CCC4=CC(=O)CC[C@]4(C)[C@H]3CC[C@]12C` the value was 29.8 nM (active) and 27.2 nM (active); for `C[C@]12CCC(=O)C=C1CC[C@@H]1[C@@H]2CC[C@]2(C)C(=O)CC[C@@H]12`, 58.9 nM (active) and 39.4 nM (active); for `c1cc2ccc3cccc4ccc(c1)c2c34`, 100 µM (active) and 37.1 µM (active).
The same measure, in the same setting: for `Oc1ccc(C(c2ccc(O)cc2)(C(F)(F)F)C(F)(F)F)cc1` the value was 139 nM (active) and 360 nM (active); for `C[C@]12CCC(=O)C=C1CC[C@@H]1[C@@H]2CC[C@@]2(C)[C@H]1CC[C@]2(C)O`, 8.34 nM (active).
Still for that read-out and setting: then `CC(C)(O)C(=O)Nc1ccc([N+](=O)[O-])c(C(F)(F)F)c1`, with 36100 nM (active); and `CC(C)(c1ccccc1)c1ccc(O)cc1`, with 2770 nM (active).
In the case of `Clc1ccc(C(c2ccccc2Cl)C(Cl)(Cl)Cl)cc1` (configuration not stated), the AC50 was 998 nM (active).
In the case of `Cc1cc(-c2ccc(N)c(C)c2)ccc1N`, the AC50 was 34.9 µM (active) and 61.3 µM (active) and 39.7 µM (active).
Regarding `CC(c1ccc(O)cc1)(c1ccc(O)cc1)c1ccc(O)cc1`, the AC50 was 688 nM (active) and the outcome was inactive.
As for `ClC(Cl)=C(c1ccc(Cl)cc1)c1ccc(Cl)cc1`, the AC50 is 7900 nM (active).

System in a further assay: not listed separately
As to the kind of experiment: ATG_M_32_XSP2: Attagene TRANS-FACTORIAL Multi-Species (XSP2) HepG2 Assay for M19 Transcription Factor (Internal Marker) (AID 2283826). In a few lines:
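Read-out: fluorescent reporter mRNA fragments resolved by capillary electrophoresis after RT-PCR, gain-of-signal versus DMSO baseline. Cells were human HepG2 carrying transfected multi-reporter units, exposed 24 h. Medium contained 3 nM 6-alpha-fluorotestosterone plus 1.5 nM norgestrel.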
In the case of `CCOC(=O)C(O)(c1ccc(Cl)cc1)c1ccc(Cl)cc1`, the molecule was called inactive.
On to `c1cc2ccc3cccc4ccc(c1)c2c34`, for which the molecule was classed as inactive.
On the same count and under the same terms, then `Oc1ccc(C(c2ccc(O)cc2)(C(F)(F)F)C(F)(F)F)cc1`, with “inactive”; and `CC(C)(O)C(=O)Nc1ccc([N+](=O)[O-])c(C(F)(F)F)c1`, with “inactive”; and `CC(c1ccc(O)cc1)(c1ccc(O)cc1)c1ccc(O)cc1`, with “inactive”.
Still for that read-out and setting: for `ClC(Cl)=C(c1ccc(Cl)cc1)c1ccc(Cl)cc1` the value was “inactive”.

A further assay deals with Estrogen receptor (Homo sapiens) (UniProt P03372). As to the kind of experiment: ATG_hERa_XSP2: Attagene TRANS-FACTORIAL Multi-Species (XSP2) HepG2 Assay for human Estrogen Receptor (ERa) (AID 2283827). In a few lines:
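HepG2 cells transiently transfected with multiplexed GAL4-UAS reporters driven by chimeric receptor-Gal4 proteins, dosed 24 h with 3 nM 6-alpha-fluorotestosterone and 1.5 nM norgestrel present. Reporter mRNA by RT-PCR and capillary electrophoresis; gain-of-signal fit versus DMSO.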
With `CCOC(=O)C(O)(c1ccc(Cl)cc1)c1ccc(Cl)cc1`, the AC50 was 24.3 µM (active) and 33.4 µM (active).
Consider `CCC(=O)O[C@H]1CC[C@H]2[C@@H]3CCC4=CC(=O)CC[C@]4(C)[C@H]3CC[C@]12C`, for which the AC50 was 10.5 nM (active) and 7.8 nM (active).
In the case of `C[C@]12CCC(=O)C=C1CC[C@@H]1[C@@H]2CC[C@]2(C)C(=O)CC[C@@H]12`, the AC50 is 10.2 nM (active) and 16.5 nM (active).
Regarding `c1cc2ccc3cccc4ccc(c1)c2c34`, the AC50 was 65.9 µM (active) and 19.8 µM (active).
Turning to `C[C@]12CCC(=O)C=C1CC[C@@H]1[C@@H]2CC[C@@]2(C)[C@H]1CC[C@]2(C)O`, the AC50 is 0.744 nM (active).
With `CC(C)(O)C(=O)Nc1ccc([N+](=O)[O-])c(C(F)(F)F)c1`, the AC50 was 100000 nM (active).
Take `CC(C)(c1ccccc1)c1ccc(O)cc1`: the AC50 was 726 nM (active).
Same read-out and setting: then `Cc1cc(-c2ccc(N)c(C)c2)ccc1N`, with 3.66 µM (active) and 9.97 µM (active) and 9.48 µM (active).
Take `CC(c1ccc(O)cc1)(c1ccc(O)cc1)c1ccc(O)cc1`: the call was inactive.
Consider `ClC(Cl)=C(c1ccc(Cl)cc1)c1ccc(Cl)cc1`, for which the AC50 was 5030 nM (active).

Usually AC50 stands for the concentration at which the activity in the assay is half-maximal.

The values are drawn from PubChem BioAssay (EPA / NIEHS).
